Screens (PubChem)
RPL19A-GFP yeast – RPL19A-GFP expression modulators in yeast, primary screen, cell-based, S. cerevisiae, multiplex flow cytometry, MLPCN; 330,000 compounds, 0.3% hits; S. cerevisiae RPL19A-GFP strain, 3 h; hits give low values; percent response vs DMSO, % at 10 µM;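 active = percent response vs DMSO below 50%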;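 also: median channel GFP fluorescence of the barcoded RPL19A-GFP strain; ratio of sample median GFP to plate DMSO average so 100% = DMSO; lower means less RPL19A-GFP as with rapamycin TOR inhibition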
CIT2-GFP yeast – modulators of CIT2-GFP expression in yeast, primary screen, S. cerevisiae, GFP fusion, multiplex flow cytometry, MLPCN library. S. cerevisiae CIT2-GFP strain, 3 h; 100 means same as DMSO wells. GFP response vs DMSO, % at 10 µM. 320,000 compounds, 0.065% hits. AID 2029, 2009;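 active = GFP response relative to DMSO above a set limit, near the screen mean plus 3 SD, cut at about 150% in these data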;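 also: ratio of well median GFP fluorescence to mean of DMSO wells on the plate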
AGP1 TOR yeast – modulators of AGP1-GFP expression in yeast TOR pathway, primary screen, cell-based, multiplex flow cytometry, S. cerevisiae, MLPCN library. 3 h; GFP as percent of DMSO wells. GFP response vs DMSO, % at 10 µM. 320,000 compounds, 0.02% hits. AID 2066, 2009;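 active = GFP response relative to DMSO above a set limit, near screen average plus 3 SD, cut at about 150% in these data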;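 also: median GFP channel fluorescence of the gated AGP1 strain per well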
MEP2-GFP yeast – modulators of MEP2-GFP levels in yeast, primary screen, S. cerevisiae, multiplex flow cytometry, MLPCN library. S. cerevisiae MEP2-GFP strain, 3 h; 100% = DMSO control level. GFP response vs DMSO, % at 10 µM. 330,000 compounds, 0.51% hits;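 active = GFP response versus DMSO above a set limit, roughly screen mean plus 3 SD, cut at about 180% in these data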;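 also: median GFP fluorescence of the barcode-gated MEP2-GFP cells per well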
LAP4 TOR yeast – modulators of LAP4-GFP expression in yeast, primary screen, S. cerevisiae, multiplex flow cytometry, MLPCN library | AID 2023, 2009 | GFP response vs DMSO, % at 10 µM | 320,000 compounds, 0.34% hits | 3 h; median GFP as percent of DMSO wells;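 active = GFP response vs DMSO above a set limit, about the screen mean plus 3 SD, cut at about 150% in these data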
LAP4-GFP pick2 – LAP4-GFP expression modulators in yeast, confirmation, cell-based, second cherry pick, flow cytometry | shares compounds with LAP4 TOR yeast | S. cerevisiae LAP4-GFP strain, 3 h | GFP response vs DMSO, % at 10 µM | 590 compounds, 20% hits;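 active = GFP signal as percent of the solvent control above about 150%, meaning raised reporter expression, limit read from the data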;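 also: ratio of well median GFP fluorescence to plate DMSO mean so 100% = DMSO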
MEP2-GFP pick2 – modulators of MEP2-GFP levels in yeast, confirmation, S. cerevisiae, flow cytometry GFP, second cherry picks; shares compounds with LAP4 TOR yeast; S. cerevisiae MEP2-GFP strain, 3 h; GFP response vs DMSO, % at 10 µM; 590 compounds, 10% hits;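 active = GFP signal above 150% of the solvent control wells, that is a rise of more than half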;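 also: median channel GFP fluorescence of all gated yeast cells per well; ratio of median GFP to plate DMSO average so 100% = DMSO level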
RPL19A GFP CP2 – RPL19A-GFP modulators in TOR pathway yeast, confirmation, cell-based, S. cerevisiae, flow cytometry, second cherry pick. shares compounds with LAP4 TOR yeast. S. cerevisiae RPL19A-GFP strain, 3 h; hits give low values; 100% means same as DMSO wells. GFP response vs DMSO, % at 10 µM. 590 compounds, 3% hits;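 active = under 65% GFP response relative to DMSO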;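 also: median GFP channel fluorescence per well over the all cells gate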
CIT2 GFP CP2 – modulators of CIT2-GFP expression in yeast, confirmation, flow cytometry, second cherry pick, single plex. shares compounds with LAP4 TOR yeast. S. cerevisiae CIT2-GFP strain, 3 h; DMSO control wells read 100%. GFP response vs DMSO, % at 10 µM. 590 compounds, 8% hits. AID 2624, 2010;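 active = GFP response vs DMSO above about 150%, limit read from the data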;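 also: median green fluorescence per well over all gated yeast cells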
AGP1-GFP pick2 – AGP1-GFP expression modulators, hit retest, confirmation, cell-based, flow cytometry, S. cerevisiae, cherry pick set 2 | shares compounds with LAP4 TOR yeast | S. cerevisiae AGP1-GFP strain, 3 h | percent response vs DMSO, % at 10 µM | 590 tested, under 10 active;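 active = over 150 percent of DMSO response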;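 also: median GFP channel fluorescence over all cells without mother daughter split; sample median GFP divided by mean DMSO control so 100% equals DMSO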
Yeast autofluor – compound autofluorescence in yeast s288c, dose response, artefact control for yeast TOR pathway GFP screen, s288c strain. shares compounds with LAP4 TOR yeast. S. cerevisiae s288c, 520 nm autofluorescence, flow cytometry, 3 h; hits give high values; zero means same as solvent-only cells. fluorescence change (kMESF span) at 33 µM. 610 tested, under 10 active;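 active = fluorescence span over the dose series, or activity score, above about 33, limit read from the data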
Numbers without * were called inactive. Sampled rows, rich in hits. Any-hit rate of the full collection: about 0.89%.

What do the screens show for `CC(C(=O)NCc1ccco1)n1cc([N+](=O)[O-])cn1` (configuration not stated)?
RPL19A-GFP yeast: 96; CIT2-GFP yeast: 96; AGP1 TOR yeast: 92; MEP2-GFP yeast: 96; LAP4 TOR yeast: 96

How did Cc1cccc(NC(=O)C(C)C(=O)c2ccccc2)c1 (configuration not stated) do in these assays?
RPL19A-GFP yeast: 105; CIT2-GFP yeast: 101; AGP1 TOR yeast: 102; MEP2-GFP yeast: 105; LAP4 TOR yeast: 96; LAP4-GFP pick2: 105; MEP2-GFP pick2: 108; RPL19A GFP CP2: 98; CIT2 GFP CP2: 108; AGP1-GFP pick2: 95

Results for Nc1nc(N)c2nc(CNc3ccc(C(=O)NC(CCC(=O)O)C(=O)O)cc3)cnc2n1 (configuration not stated) ?
RPL19A-GFP yeast: 85; CIT2-GFP yeast: 83; AGP1 TOR yeast: 101; MEP2-GFP yeast: 94; LAP4 TOR yeast: 299*; LAP4-GFP pick2: 327*; MEP2-GFP pick2: 218*; RPL19A GFP CP2: 101; CIT2 GFP CP2: 157*; AGP1-GFP pick2: 128; Yeast autofluor: 0.1

What do the screens show for `CCOC(=O)c1nn(-c2ccc(OCC)cc2)c2nc(-c3cccc(OC)c3)c(C#N)c(=O)n12`?
RPL19A-GFP yeast: 106; CIT2-GFP yeast: 104; AGP1 TOR yeast: 98; MEP2-GFP yeast: 106; LAP4 TOR yeast: 99

How did CC(C)(C)OC(=O)C[C@H]1C/C=C\C[C@@H](CC(=O)N(CCO)Cc2ccccc2)C(=O)N[C@H](Cc2ccccc2)COC1=O do in these assays?
RPL19A-GFP yeast: 94; CIT2-GFP yeast: 93; AGP1 TOR yeast: 95; MEP2-GFP yeast: 95; LAP4 TOR yeast: 93

How did COCCN=C1Sc2nc3cc4c(cc3cc2CN1CC1CCCO1)OCO4 (configuration not stated) do in these assays?
RPL19A-GFP yeast: 104; CIT2-GFP yeast: 98; AGP1 TOR yeast: 90; MEP2-GFP yeast: 103; LAP4 TOR yeast: 92

What do the screens show for `CCSc1nnc2ccc(-c3ccc(OC)c(OC)c3)nn12`?
RPL19A-GFP yeast: 97; CIT2-GFP yeast: 151*; AGP1 TOR yeast: 111; MEP2-GFP yeast: 97; LAP4 TOR yeast: 89; LAP4-GFP pick2: 88; MEP2-GFP pick2: 108; RPL19A GFP CP2: 107; CIT2 GFP CP2: 111; AGP1-GFP pick2: 98

How did CCOC(=O)c1cc(C)sc1NC(=O)C(c1ccccc1)c1ccccc1 do in these assays?
RPL19A-GFP yeast: 98; CIT2-GFP yeast: 98; AGP1 TOR yeast: 94; MEP2-GFP yeast: 101; LAP4 TOR yeast: 93

What do the screens show for `CCCCNC(=O)c1cc2c(-c3ccc(Cl)cc3)nn(C)c2s1`?
RPL19A-GFP yeast: 105; CIT2-GFP yeast: 151*; AGP1 TOR yeast: 104; MEP2-GFP yeast: 216*; LAP4 TOR yeast: 157*; LAP4-GFP pick2: 103; MEP2-GFP pick2: 105; RPL19A GFP CP2: 100; CIT2 GFP CP2: 99; AGP1-GFP pick2: 98

Results for COC(=O)c1cc(C(=O)Nc2ccc(C)cn2)cc([N+](=O)[O-])c1 ?
RPL19A-GFP yeast: 95; CIT2-GFP yeast: 91; AGP1 TOR yeast: 84; MEP2-GFP yeast: 85; LAP4 TOR yeast: 87

What do the screens show for `CCCCn1c(N)c(N(CC(C)C)C(=O)c2cccs2)c(=O)[nH]c1=O`?
RPL19A-GFP yeast: 99; CIT2-GFP yeast: 104; AGP1 TOR yeast: 108; MEP2-GFP yeast: 98; LAP4 TOR yeast: 106

What do the screens show for `O=C(Nc1cccc(F)c1)C1CCN(C(=O)N2CCOc3ccccc32)CC1`?
RPL19A-GFP yeast: 94; CIT2-GFP yeast: 107; AGP1 TOR yeast: 104; MEP2-GFP yeast: 90; LAP4 TOR yeast: 113

What do the screens show for `O=C(NC(=S)Nc1ccc2oc(=O)ccc2c1)c1cccc(Cl)c1`?
RPL19A-GFP yeast: 55; CIT2-GFP yeast: 106; AGP1 TOR yeast: 23; MEP2-GFP yeast: 139; LAP4 TOR yeast: 87; LAP4-GFP pick2: 97; MEP2-GFP pick2: 103; RPL19A GFP CP2: 102; CIT2 GFP CP2: 101; AGP1-GFP pick2: 102; Yeast autofluor: 0.2

What do the screens show for `c1ccc2nc3c(cc2c1)CCCCC3`?
RPL19A-GFP yeast: 102; CIT2-GFP yeast: 105; AGP1 TOR yeast: 105; MEP2-GFP yeast: 98; LAP4 TOR yeast: 106

What do the screens show for `COc1cc(/C=C2\C(=O)ON=C2c2ccc(Cl)cc2)ccc1O`?
RPL19A-GFP yeast: 85; CIT2-GFP yeast: 89; AGP1 TOR yeast: 87; MEP2-GFP yeast: 98; LAP4 TOR yeast: 224*; Yeast autofluor: 0.5

What do the screens show for `COc1cc(N=c2ssnc2Cl)cc(OC)c1`?
RPL19A-GFP yeast: 91; CIT2-GFP yeast: 74; AGP1 TOR yeast: 84; MEP2-GFP yeast: 90; LAP4 TOR yeast: 151*; LAP4-GFP pick2: 114; MEP2-GFP pick2: 110; RPL19A GFP CP2: 93; CIT2 GFP CP2: 121; AGP1-GFP pick2: 96; Yeast autofluor: 1

Results for Cc1c(OCC(=O)NCC(O)c2ccccc2)ccc2c3c(c(=O)oc12)CCCC3 (configuration not stated) ?
RPL19A-GFP yeast: 88; CIT2-GFP yeast: 95; AGP1 TOR yeast: 90; MEP2-GFP yeast: 84; LAP4 TOR yeast: 85

Results for CC(C)[C@H](NC(=O)C1CCN(C(=O)[C@@H]2CCCN2)CC1)C(=O)NCc1ccc(F)cc1 ?
RPL19A-GFP yeast: 94; CIT2-GFP yeast: 99; AGP1 TOR yeast: 101; MEP2-GFP yeast: 100; LAP4 TOR yeast: 94
